# Assay outcomes: PubChem BioAssay, several laboratories
# Compounds with a hit are over-represented: about 1.6% of the library has one in this group of screens.
# Vif imaging – HIV Vif self-association inhibitors, primary screen, imaging, HEK293T, single point | HEK293T cells, Vif self-association by quenched fluorescence, 24 h | hit rate 0.35% among 340,000 | inhibition, % at 7.49 µM; in the data active = inhibition above about 50%, passing the limit was not always enough; inconclusive = no clear call, values can overlap the other calls; inactive = below about 31%
# ABCB6 inh MLPCN – ABCB6 transporter inhibitors, primary screen, K562-ABCB6 cells, flow cytometry, MLPCN library | fluorescence ratio to DMSO, % at 10 µM | hit rate 0.19% among 360,000 | ATP-binding cassette sub-family B member 6 (Homo sapiens), Q9NP58 | AID 602162, 2011 | K562-ABCB6 porphyrin accumulation, 1 h; stronger effect = lower value;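 active = fluorescence ratio to DMSO below 75%, the collection mean minus 3 SD; inconclusive = too few cells collected in the well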;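 also: signal is porphyrin accumulated inside mitochondria; 100% equals median channel fluorescence of DMSO control wells; lower ratio means ABCB6 inhibition with less porphyrin fluorescence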
# Target sequence (Q9NP58 whole entry, looked up): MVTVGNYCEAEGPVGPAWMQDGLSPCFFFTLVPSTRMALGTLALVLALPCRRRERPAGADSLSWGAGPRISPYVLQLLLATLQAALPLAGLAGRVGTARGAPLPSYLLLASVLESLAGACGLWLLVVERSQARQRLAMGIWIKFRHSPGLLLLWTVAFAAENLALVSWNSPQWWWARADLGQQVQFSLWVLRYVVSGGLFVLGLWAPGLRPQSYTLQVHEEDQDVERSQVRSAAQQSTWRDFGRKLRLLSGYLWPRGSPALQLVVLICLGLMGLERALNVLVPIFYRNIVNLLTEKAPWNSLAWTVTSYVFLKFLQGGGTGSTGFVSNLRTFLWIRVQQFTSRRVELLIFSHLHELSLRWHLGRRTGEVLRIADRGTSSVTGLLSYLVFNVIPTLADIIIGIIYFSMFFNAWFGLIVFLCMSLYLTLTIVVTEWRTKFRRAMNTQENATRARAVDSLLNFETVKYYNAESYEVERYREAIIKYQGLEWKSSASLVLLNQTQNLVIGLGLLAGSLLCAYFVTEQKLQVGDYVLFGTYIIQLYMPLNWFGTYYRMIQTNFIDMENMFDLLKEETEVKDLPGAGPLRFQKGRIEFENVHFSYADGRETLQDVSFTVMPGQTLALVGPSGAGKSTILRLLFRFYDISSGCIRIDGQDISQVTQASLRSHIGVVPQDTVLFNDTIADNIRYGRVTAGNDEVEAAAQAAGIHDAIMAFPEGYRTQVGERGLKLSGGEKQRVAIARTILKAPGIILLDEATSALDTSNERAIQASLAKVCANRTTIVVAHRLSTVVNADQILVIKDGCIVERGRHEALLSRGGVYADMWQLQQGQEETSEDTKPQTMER
# Myeloid diff MLP – induction of myeloid progenitor differentiation, primary screen, cell-based, flow cytometry, MLPCN library; ER-HoxA9 myeloid progenitors, lysozyme-GFP differentiation; calls only at 10 µM; hit rate 1% among 360,000; AID 624256, 2012;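 active = normalized GFP-positive differentiation at or above the plate's own cutoff, the solvent-only control mean plus 3 SD; inconclusive = no clear call, values can overlap the other calls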;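 also: cells exposed to compound for four days before flow analysis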
# N-glyco inh – increase of ERlucT glycosylation luciferase signal, primary screen, N-linked glycosylation inhibitor project, D54 ERlucT cells, luminescence, set 2. D54 ERlucT glycosylation luciferase reporter, 24 h; percent of 100 nM tunicamycin response. reporter increase, % at 12.5 µM. hit rate 0.23% among 360,000;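 active = mean luciferase reporter signal, scaled so untreated is 0 and the glycosylation-blocking control 100, at or above a set limit in every replicate; inconclusive = mean reaches the limit but not every replicate does; inactive = mean below the limit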;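 also: luciferase carries N-glycosylation sites so blocking glycosylation raises the light; 0% = median of neutral control wells and 100% = median of 100 nM tunicamycin wells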
# RAD54 branch – inhibitors of human RAD54 branch migration, primary screen, biochemical, fluorescence, single point; RAD54 Holliday junction branch migration, FAM/BHQ fluorescence; inhibition, % at 10.4 µM; hit rate 0.14% among 360,000; AID 602329, 2012;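 active = mean normalized replicate activity at least 40 and at least half of replicates scoring 40 or more; inconclusive = only one of the two criteria met; inactive = mean below 40 and under half of replicates reaching 40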;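 also: 0% = median of neutral control wells and 100% = median of positive control wells; inhibitors cause a drop in the FAM fluorescence signal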
# Starred values were filed as active, the others as inactive; i = inactive; u = inconclusive; x = no result shown; + = active, no number; ! = a repeat was not active.
SMILES,Vif imaging,ABCB6 inh MLPCN,Myeloid diff MLP,N-glyco inh,RAD54 branch
Cc1ccc(S(=O)(=O)N2CCOCC2)cc1NC(=O)CSc1ncccn1,0,92,i,0,x
O=C(CN(C(=O)c1csnn1)c1ccc(F)cc1)NCc1ccc2c(c1)OCO2,75*,99,i,-1,-2
O=C(c1ccc(OC2CCN(Cc3cccc(OCCO)c3)CC2)cc1)N1CCCC1,2,102,i,0,x
CC(=O)N(C)C[C@H]1Oc2cc(-c3cccc(F)c3)ccc2S(=O)(=O)N([C@@H](C)CO)C[C@@H]1C,x,x,x,x,3
Cc1ccc2c(c1)c(C)c(C)n2CC(O)Cn1nnc2ccccc21 (stereo unspecified),2,267,+,-6,4
COc1ccc(CCNc2nnc(Sc3nnnn3-c3ccccc3)s2)cc1OC,139*,90,i,0,-5
CCNC(=O)C[C@@H]1CC[C@@H]2[C@H](COc3ccc(NC(=O)Nc4ccc(Cl)cc4)cc3C(=O)N2C)O1,x,x,x,x,5
COCCN(C(=O)CSc1nc2ccc(C)cc2[nH]1)c1c(N)n(Cc2ccccc2)c(=O)[nH]c1=O,-2,129,+,0,x
COc1ccc(OC)c(NC(=O)c2cc3ccccc3cc2OC)c1,51*,98,i,0,2
C#CCOCCOCCOCCNc1nc(N2CCN(C(=O)[C@H]([C@@H](C)O)n3cc(CCCCN)nn3)CC2)nc(N2CCN(C(=O)[C@H](CCCCN)n3cc(CC(C)O)nn3)CC2)n1 (stereo partly specified),-2,95,i,2,-6
CO[C@@H]1CN(C)C(=O)c2cc(NC(=O)c3ccc(F)cc3)ccc2OC[C@@H](C)NC[C@@H]1C,x,x,x,x,-9
CCCCc1ccc(NC(=O)Nc2cnccn2)cc1,x,98,+,9,-7
COc1ccc2c(c1OC)c(=O)n1c3ccc(OC(C)C(=O)NCCN4CCOCC4)cc3c3ccnc2c31 (stereo unspecified),-9,101,i,13,97*
O=C(Nc1ccc(F)cc1)N[C@H]1C=C[C@H](CC(=O)N2CCOCC2)O[C@@H]1CO,x,x,x,x,0
COc1ccc(-c2cnc3c(NC(C)=O)cc(-c4cc(F)ccc4OC)cn23)cc1OC,x,96,u,8,-2
Cc1cc(N2CCCC2)ccc1/C=C1/C(=O)N(C)C(=S)N1C,2,316,+,14,-11
Cc1cc(/C=C2\SC(=S)NC2=O)cc(C)c1O,x,109,i,4,-11
O=C(C1CC1)N1CCCCN2[C@@H](CO)[C@@H](c3ccc(-c4ccncc4)cc3)[C@@H]2C1,x,x,x,x,7
CC(=O)N(C)C[C@@H]1Oc2cc(C#CCC3CCCC3)ccc2S(=O)(=O)N([C@H](C)CO)C[C@H]1C,x,x,x,x,2
Nc1ccc(-c2c3ccc(=O)cc-3oc3cc(O)ccc23)cc1C(=O)O,-2,104,+,2,x
COc1ccc(CNC(=O)C[C@H]2C=C[C@H](NC(=O)c3ccc4c(c3)OCO4)[C@@H](CO)O2)cc1,x,x,x,x,-2
O=C(c1ccccn1)N1CC[C@H]2[C@H](CO)Nc3ccc(-c4ccc(F)cc4)cc3[C@H]21,x,x,x,x,4
C[C@@H]1CN([C@H](C)CO)C(=O)Cc2cc(NC(=O)Nc3ccc(F)cc3)ccc2O[C@H]1CN(C)S(=O)(=O)c1ccc(Cl)cc1,x,x,x,x,-8
COc1ccc(-c2cc(NC(C)=O)c3ncc(-c4cccc(C(F)(F)F)c4)n3c2)c(OC)c1,12,101,i,0,1
Oc1ccc(CNc2ccc(F)cc2)c2cccnc12,x,102,+,x,3
SMILES,Vif imaging,ABCB6 inh MLPCN,Myeloid diff MLP,N-glyco inh,RAD54 branch
O=C(CCN1C(=O)NC2(CCCC2)C1=O)Nc1ccc(-c2nc3ccccc3s2)cc1,4,111,+,-18,8
C/C(Cl)=C\Cn1c(NCCc2ccccc2)nc2c1c(=O)n(C)c(=O)n2C,-15,92,+,-6,-3
CCCNC(=O)N(C)C[C@H]1Oc2ncc(C3=CCCCC3)cc2C(=O)N([C@H](C)CO)C[C@H]1C,x,x,x,x,-9
O=C(c1cccc(S(=O)(=O)NCc2ccccc2)c1)N1CCN(c2ccccc2)CC1,1,98,+,11,-12
O=[N+]([O-])c1ccc(/C=N/Nc2nc(N3CCCC3)nc(N3CCCC3)n2)o1,-16,90,i,6,4
O=C(NNC(=O)c1ccc(NC(=O)c2ccccc2)cc1)Nc1ccccc1,6,91,+,-3,x
Cc1ccc(NCCN(C)C)c2c(=O)c3cc(O)ccc3sc12,-4,278,u,62*,x
O=C(CCN1CCCCC1)NCC[C@H]1CC[C@@H](NC(=O)C2CCCC2)[C@@H](CO)O1,x,x,x,x,2
COc1cc2c(cc1OC)C(=O)N1[C@H]3c4cc(Cl)ccc4OC[C@@H]3[C@H](c3ccccc3)[C@]1(C)C(=O)N2,-6,100,i,45*,-3
C[C@@H]1CN([C@@H](C)CO)C(=O)c2cccc(N(C)C)c2O[C@H]1CN(C)C(=O)Nc1ccc2c(c1)OCO2,x,x,x,x,-7
O=C(CCl)N1c2ccccc2CCc2ccccc21,2,406,+,13,-1
CCN1C(=O)c2cccc3c(S(=O)(=O)Nc4ccccc4)ccc1c23,u,102,i,51*,-9
O=c1oc2ccccc2nc1/C=C(\O)c1ccc(Br)cc1,-15,92,i,-1,3
O=C(Cc1cccnc1)N[C@@H]1CC[C@@H](CCn2cc(-c3ccccc3F)nn2)O[C@@H]1CO,x,x,x,x,3
COc1ccc(NC(=O)C2Cc3c(-c4ccc5c(c4)OCO5)ccnc3O2)cc1 (stereo unspecified),x,98,+,20,3
C/C=C/c1ccc([C@H]2[C@@H](CNCC)N(c3nc(C)c(C)s3)[C@H]2CO)cc1,x,x,x,x,11
C[C@@H]1CCCCO[C@H](CN(C)C(=O)c2ccccc2)[C@H](C)CN([C@@H](C)CO)C(=O)c2cc(NS(=O)(=O)c3cn(C)cn3)ccc2O1,x,x,x,x,2
COc1cccc(N2CC(O)=C(c3nc4ccccc4c(=O)[nH]3)C2=N)c1,12,89,u,36*,11
CC(C)NC(=O)Nc1ccc2c(c1)CC(=O)N([C@@H](C)CO)C[C@@H](C)[C@H](CN(C)Cc1ccc(-c3ccccc3)cc1)O2,x,x,x,x,-6
COc1ccc(OC)c(S(=O)(=O)N2CCN(c3ccccc3)CC2)c1,4,95,i,-1,-10
O=[N+]([O-])c1cc(-c2ccc(/C=N\n3cnnc3)o2)cc([N+](=O)[O-])c1,121*,93,i,2,6
